High-throughput results deposited in PubChem by National Center for Advancing Translational Sciences (NCATS).
The entries come from a sample that favours hits as a whole.
RORg inh: ROR gamma (mouse) transcription inhibition | P51450 | Drosophila S2 Gal4-RORgamma UAS-luciferase reporter, 20 h | Potency, µM (series often up to 53.6 µM), without a hit: top-dose activity change, negative = inhibition, actives largely listed as inhibitors | 310,000 compounds, 5.4% hits | AID 2551; further: potency means the concentration at half of the fitted maximal effect; on the % scale 0 is the no-effect control and ±100 the full control effect; nearly all actives have a fitted effect of over 60% in size
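A Gal4/UAS one-hybrid system in insect cells: metallothionein-promoter Gal4–ROR gamma fusion plus Photinus luciferase reporter. Copper sulfate 700 uM final, 20 hr ambient incubation, luminescent detection after 10 min with reagent.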
VP16 counter: counter-screen for ROR gamma inhibitors: Gal4-VP16 reporter. Drosophila S2 Gal4-VP16 UAS-luciferase, luminescence, 20 h. Potency, µM (series often up to 53.6 µM), without a hit: at the highest dose activity, negative = inhibition, actives largely listed as inhibitors. 310,000 compounds, 3.5% hits;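 further: Gal4-VP16 expression switched on by copper sulfate through the metallothionein promoter; potency means the concentration at half of the fitted maximal effect; on the % scale 0 is the no-effect control and ±100 the full control effect; nearly all actives have a fitted effect of over 50% in size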
Giardia killer: kills Giardia lamblia; Giardia lamblia trophozoite viability; activity change, % at 7.66 µM, hits read low; 340,000 compounds, 0.15% hits; in the data active means activity change below about -80%; inconclusive means between about -30% and that limit;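 further: parasites exposed to compound for two days anaerobically before the ATP read; on the % scale 0 is the no-effect control and ±100 the full control effect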
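ATP-content bioluminescence gauges trophozoite survival. Cells (100/well) receive compound and incubate anaerobically for 48 hrs at 37 deg C; detection reagent follows for 15-30 min at room temperature.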
a7 integrin act: activators of alpha7 integrin expression for muscular dystrophy. 350,000 compounds, 0.064% hits. alpha7betagal myoblasts, beta-gal FDG fluorescence, 48 h. Potency, µM (series often up to 38.3 µM), inactives show top-dose activation, usual class: activators. AID 624291;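 further: potency means the concentration at half of the fitted maximal effect; 100% = response of the positive control SU9516; nearly all actives have a fitted effect of over 60% in size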
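Alpha7betagal+/- myoblasts (passage 13) were plated 16-24 hr, then exposed to compounds (1:260 dilution of DMSO stock) for 48 hours at 37C. After MPER lysis, β-galactosidase reporter activity was read as FDG fluorescence (ex 480/em 540) after 30 minutes.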
ERG-DNA inh: blocks human ERG Ets domain binding to DNA; P11308; fluorescence polarization, His-ERG Ets domain / labelled DNA; Potency, µM (series often up to 76.9 µM), inactives show at the top dose FP activity, negative = inhibition, usual class: inhibitors; 370,000 compounds, 0.028% hits; AID 624246; active means well fitted inhibition curve with a large enough effect in the polarisation, with a control signal flat; inconclusive means small, poorly fitted or top-dose-only effect, or effect the other way, or a change in a side signal; inactive means no such curve, though single readings can be large or run the other way; the % refers to the polarisation;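 further: polarization taken with two DNA probes labelled with fluorescein and Texas red; potency means the concentration at half of the fitted maximal effect; % of control where 0% means no effect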
Target sequence (P11308 whole entry, looked up, the tested form may be a part): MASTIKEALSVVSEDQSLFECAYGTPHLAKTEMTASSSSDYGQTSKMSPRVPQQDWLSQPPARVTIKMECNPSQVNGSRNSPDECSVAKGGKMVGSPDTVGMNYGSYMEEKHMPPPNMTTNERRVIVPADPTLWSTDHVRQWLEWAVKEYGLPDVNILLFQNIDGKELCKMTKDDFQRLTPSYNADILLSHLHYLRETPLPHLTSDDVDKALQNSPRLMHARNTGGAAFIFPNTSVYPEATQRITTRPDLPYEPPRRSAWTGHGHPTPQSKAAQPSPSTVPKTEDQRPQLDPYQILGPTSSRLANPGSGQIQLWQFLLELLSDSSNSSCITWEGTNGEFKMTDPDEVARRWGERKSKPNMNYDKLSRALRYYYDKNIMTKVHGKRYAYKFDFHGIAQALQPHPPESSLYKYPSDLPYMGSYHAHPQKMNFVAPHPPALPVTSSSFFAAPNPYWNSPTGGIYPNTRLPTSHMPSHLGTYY
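His-tagged ERG Ets domain (1 uM in the protein solution; 300mM KCl, 50mM Tris-HCl, 1mM EDTA, 1mM DTT, pH 7.5) received compound, then a probe mix of 5 nM fluorescein-DNA and 100nM Texas-615-DNA. Fluorescence polarization was read for both dyes.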
Starred values were filed as active, the others as inactive; u = inconclusive; x = no result given; [ ] = dose if it differs, or a comment. Unless noted, the call rests on the fitted dose curve; in most records, active means well fitted curve in the direction sought with a large enough effect; inconclusive means small, poorly fitted or top-dose-only effect, or another doubt; inactive means no such curve, though single readings can be large; an effect the other way counts as inactive or inconclusive.

SMILES	RORg inh	VP16 counter	Giardia killer	a7 integrin act	ERG-DNA inh
CC/C=C/[C@@H](c1ccccc1)[C@H](C)C(O)CC(=O)SC(C)(C)C (some centres undefined)	30.6%	-10.2%	0.1	x	x
O=C(Cc1c(Sc2ccccc2)c2ccccc2n1Cc1ccccc1)NCCO	u	-14.6%	35.6	-22.6%	12.4%
COc1ccc2c(c1)CC(C(=O)NCc1ccc(F)cc1)CO2 (centres undefined)	x	x	x	x	2.8%
CCN(CC)S(=O)(=O)c1ccc(NN)nc1	4.47µM*	17.8µM*	-6.0	0.9%	-4.4%
Cc1ccc(OCCN2CCN(c3ncnc4sc(C)c(C)c34)CC2)cc1	8.91µM*	3.55µM*	-1.6	-43.2%	-1.0%
O=C(NNc1nc2ccc(F)cc2s1)c1cccc(F)c1	3.98µM*	u	11.6	5.6%	9.7%
COc1ccc2c(C(=O)CCl)c[nH]c2c1	u	17.8µM*	22.3	-64.9%	4.4%
c1ccc(-c2nc(-c3cccc4ccccc34)c(Nc3ccc4ccccc4c3)o2)cc1	5.62µM*	1.5%	x	x	x
O=[N+]([O-])c1cccnc1S(=O)(=O)c1ccccc1	8.91µM*	7.08µM*	-0.7	-62.0%	1.7%
CCCCS(=O)(=O)N1CCC(C(=O)Oc2ccc(Cl)cc2)CC1	-7.8%	-2.6%	-23.8	u	-3.6%
O=C1C(Nc2ccccc2)=C/C(=N/S(=O)(=O)c2cccs2)c2ccccc21	4.47µM*	5.01µM*	-7.6	-47.2%	-5.6%
Cc1ccc(C(C)NC(=S)NC2CCCCC2)c(C)c1 (centres undefined)	3.16µM*	3.55µM*	1.8	-58.4%	5.8%
S=c1[nH]nc(C2CCCCC2)n1/N=C/c1cccc(Cl)c1Cl	3.55µM*	5.01µM*	-15.8	u	-5.8%
CC(C)CC(NC(=O)C1CCC(C)CC1)C(=O)OCC(=O)c1ccc(Cl)cc1 (centres undefined)	x	x	x	x	-0.9%
O=C(CCCOc1ccc(Cl)cc1Cl)N/N=C/c1ccc(Cl)cc1	-41.5%	u	5.8	-20.1%	6.6%
O=C1C(CCCNC(=S)NCc2ccccc2)NC(=S)N1Cc1ccccc1 (centres undefined)	22.4µM*	u	11.4	12.9%	11.6%
COc1ccc(SCC(CC(C)C)N2CCN(C)CCC2=O)cc1 (centres undefined)	11.3%	11.8%	20.9	x	x
CC(C)OC(=O)c1c(NC(=O)c2cc3nc(-c4ccccc4)cc(C(F)(F)F)n3n2)sc2c1CCCC2	x	x	x	x	-1.7%
N#CC(C#N)=C1C=CC=CN1/C(=C\c1ccco1)C(=O)c1ccc(-c2ccccc2)cc1	3.98µM*	3.16µM*	-17.5	-46.8%	3.2%
Cc1cccc(/C=N/n2c(-c3ccccn3)n[nH]c2=S)c1	u	17.8µM*	x	x	x
CCOc1ccc(NC(=O)c2nc(S(=O)(=O)Cc3ccccc3F)ncc2Cl)cc1	x	x	-11.0	x	-5.6%
COCc1nc2ccccc2n1Cc1cccc(C)c1	12.6µM*	2.1%	-9.3	-21.4%	2.8%
O=C(O)Cc1ccc2oc(-c3cccnc3)nc2c1	-17.0%	1.6%	2.7	0.0%	-5.3%
CN(C)S(=O)(=O)c1ccc(NC(=O)/C=C/c2ccccc2Cl)cc1	0.501µM*	-9.9%	1.6	-45.7%	2.5%
CCc1nnc(NC(=O)CCN2C(=O)C3CCCCC3C2=O)s1 (centres undefined)	4.7%	2.8%	-22.3	40.7%	-8.3%
SMILES	RORg inh	VP16 counter	Giardia killer	a7 integrin act	ERG-DNA inh
C(=N\Nc1nncc2ccccc12)/c1ccccc1	-26.0%	-3.3%	-11.5	4.8%	4.9%
COc1cc(NC(=S)Nc2ccc(OC(F)F)cc2)cc(OC)c1	10µM*	u	-5.7	30.4%	-3.2%
Clc1cccc(CSc2nccn2-c2ccccc2)c1	5.01µM*	-3.9%	-7.4	7.4%	5.2%
CC(=O)N1CCN(C(=O)c2cccc(S(=O)(=O)N3CCOCC3)c2)CC1	x	x	-1.6	9.2%	-19.2%
O=C(CNC(=O)c1ccccc1)N=Nc1c(O)[nH]c2ccc(Br)cc12	-40.6%	u	-9.1	40.8%	-4.5%
COC(=O)[C@H](CCSC)NC(=O)C/C=C\[C@@H](C)[C@@H](CO)OC	-4.6%[10 µM]	-6.6%[10 µM]	x	x	x
Cc1cccc(N2CCN(C(=O)c3ccccc3SCC(=O)N3CCCC3)CC2)c1C	x	x	37.5	-18.7%	x
CC(C)(C)NC(=O)COC(=O)CNC(=O)C1CCCCC1	x	x	17.2	x	x
Cc1sc2ncnc(Sc3nnnn3-c3ccc(Cl)cc3)c2c1C	3.98µM*	7.08µM*	0.3	-61.7%	-1.0%
CCCN1CCN(C(=O)c2cc(COc3ccc4ncccc4c3)on2)CC1	12.6µM*	20µM*	-2.4	-36.2%	8.1%
Cc1ccc(-n2c3c(c(=O)[nH]c2=O)C(NC(=O)c2ccccc2F)(C(F)(F)F)C(=O)N3)cc1C (centres undefined)	x	x	x	x	6.2%
COc1ccc(C(=O)NC2CCCc3ccccc32)cc1Br (centres undefined)	1.6%	3.3%	4.3	-11.8%	1.3%
CN(C)S(=O)(=O)c1cccc(-c2nn(-c3ccccc3)cc2/C=C2\SC(=S)NC2=O)c1	12.6µM*	u	-11.9	22.0%	3.4%
CCCN1C(=O)CC(c2ccco2)Sc2ccccc21 (centres undefined)	15.8µM*	u	1.0	1.3%	5.0%
COCCCn1c(-c2ccc(Cl)cc2)n[nH]c1=S	17.8µM*	12.6µM*	-10.5	-3.9%	-17.4%
C/C(Cn1cnc([N+](=O)[O-])n1)=N\NC(=O)c1ccccc1F	x	x	-4.7	3.6%	-0.8%
CCOc1ccc(S(=O)(=O)NCc2cccnc2)c2ccccc12	14.9%	2.7%	-0.5	-0.4%	-4.7%
COC(=O)CCCn1c(C)cc(C(=O)CCl)c1C	8.91µM*	-80.5%	-17.3	-62.2%	-6.6%
CCCCc1nc2cc(C(=O)NCc3nccn3CC)ccc2o1	-27.2%	u	11.3	-12.0%	-9.4%
Cc1ccc(-c2n[nH]c(=S)n2/N=C/c2sccc2C)cc1	u	-2.4%	-19.1	-30.7%	-0.7%
O=C(O)c1ccc2c(c1)C(=O)N([C@]1(C(=O)O)CC1c1ccccc1)C2=O (some centres undefined)	-20.3%	-1.6%	x	x	x
O=[N+]([O-])c1ccccc1/C=C/C=N/n1c(-c2ccc(Cl)cc2)n[nH]c1=S	8.91µM*	-17.5%	-4.5	-25.0%	9.0%
C=CCOC(=O)C(C(C)=O)C(NC(=O)OC)c1ccc2ccccc2c1 (centres undefined)	-9.2%[10 µM]	11.3%[10 µM]	x	x	x
